Shown are actives, neighbours in structure and some others; about 15% of the full set was active somewhere.
Pf growth 48h: inhibits P. falciparum growth in the first generation, 48 h; P. falciparum luciferase growth in erythrocytes, 48 h; Potency, µM (series often up to 28.7 µM), actives largely listed as inhibitors; 310,000 tested, 5.9% active
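Firefly luciferase activity from engineered P. falciparum reports growth; inhibitors lower the luminescent signal. Cultures contained 2% hematocrit erythrocytes at 0.1% final parasitemia.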
HCMV inh: inhibitors of human cytomegalovirus; HFF cells, HCMV-luciferase reporter, 72 h; active compounds read low; activity change, negative = inhibition, % at 57.5 µM; 410,000 tested, 4.5% active; AID 1259415; in the data active = activity change below about -60%; inconclusive = no clear call, values can overlap the other calls; inactive = above about -39%
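Luciferase read-out from HCMV-luciferase-infected HFFs (MOI 1 PFU/cell) 72 h post infection at 37C; compounds added after 16 h cell attachment; activity normalized between buffer-only basal and Salinomycin (10uM) inhibitor controls.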
Sm TGR block: S. mansoni TGR enzyme inhibition | Potency, µM (series often up to 114 µM), usual class: inhibitors | Q962Y6 | 360,000 tested, 3% active | AID 485364 | purified TGR, DTNB reduction, TNB absorbance 405 nm; also: nearly all actives have a fitted effect of over 60% in size
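First, TGR (20 nM dispensed) and NADPH were mixed with compound. Second, a 15 min room-temperature incubation followed. Third, further NADPH and then DTNB were added to start the reaction. Finally, TNB absorbance was monitored kinetically.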
SARS PLP yeast: SARS-CoV PLP inhibition in yeast | S. cerevisiae expressing SARS-CoV PLpro, growth rescue | Potency, µM (titrated, usually from 32.9 µM), actives largely listed as activators | 330,000 tested, 0.19% active; calls by dose curve; also: nearly all actives have a fitted effect of over 55% in size
HCV inhibitor: blocks hepatitis C virus; Huh7.5.1 HCVcc-Cre infection, luciferase reporter, 44 h; Potency, µM (top dose mostly 41.8 µM), actives largely listed as inhibitors; 340,000 tested, 3.4% active
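A cell-based infection assay in which seeded cells (1,000 per well) receive test compound after 4 h, are inoculated with HCVcc-Cre at approximately 0.5 moi, and are incubated 44 h before luminescence detection.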
Pf growth 96h: inhibits malaria parasite growth, 96 h; Potency, µM (highest dose often 28.7 µM), hits mostly inhibitors; P. falciparum luciferase reporter growth, 96 h; 320,000 tested, 6.9% active; AID 504834
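Plates of compound plus infected erythrocytes (2% hematocrit, 0.05% parasitemia final) incubate 96 hours, 37 C, 5% CO2. Detection reagent added; reduced luminescence from the parasites' luciferase reporter flags inhibition.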
Of the large screens only hits and unclear results are named; the others gave an inactive call. Unless noted, calls follow the shape of the dose curve; as a rule, active = well fitted curve in the direction sought with a large enough effect; inconclusive = small, poorly fitted or top-dose-only effect, or another doubt; inactive = no such curve, though single readings can be large; an effect the other way counts as inactive or inconclusive.

Cc1cc(Cl)ccc1NC(=O)CCn1nc(C)c2c(C)n(-c3ccccc3)nc2c1=O	none (no result: Pf growth 48h, SARS PLP yeast, HCV inhibitor, Pf growth 96h)
Cn1c(=O)c2c(ncn2CCO)n(C)c1=O	Pf growth 96h 4.26µM
COc1ccccc1NS(=O)(=O)c1cc(N)ccc1N1CCCC1	HCV inhibitor inconclusive (no result: Pf growth 48h, Sm TGR block, Pf growth 96h)
Cc1cc(C)c(S(=O)(=O)N2CCC3(CC2)OCCN3S(=O)(=O)c2cccs2)c(C)c1	Pf growth 48h inconclusive, HCV inhibitor 11.2µM, Pf growth 96h inconclusive
CC1CCN(C(=O)CN2CC(C)Sc3ccccc32)CC1 (stereo unspecified)	none (no result: Pf growth 48h, SARS PLP yeast, HCV inhibitor, Pf growth 96h)
CC(=O)Nc1cccc(-c2ccnc3c2CC(C)(C(=O)NCC2CC2)O3)c1 (stereo unspecified)	none (no result: Pf growth 48h, Sm TGR block, SARS PLP yeast, HCV inhibitor, Pf growth 96h)
Cc1ccc(Cl)cc1NC(=O)C1CCN(C(=O)c2cnn(-c3ccccc3)c2-n2cccc2)CC1	none (no result: Pf growth 48h, SARS PLP yeast, HCV inhibitor, Pf growth 96h)
Cc1ccc2c(c1)N(C(=O)CCC(=O)NCc1cccnc1)CC(C)O2 (stereo unspecified)	Pf growth 96h 13.1µM
CCCCN1C2CCCC1CC(NC(=O)c1cccc(Cl)c1)C2 (stereo unspecified)	Pf growth 48h inconclusive, Pf growth 96h inconclusive
COc1ccc(-c2cc(=O)oc3cc(OC(C)C(=O)NCc4ccccn4)ccc23)cc1 (stereo unspecified)	Pf growth 48h inconclusive, SARS PLP yeast 3.98µM, HCV inhibitor inconclusive, Pf growth 96h inconclusive
S=C(Nc1ccccc1Cl)NC1CC2CCCC(C1)N2C1CC1 (stereo unspecified)	Pf growth 96h inconclusive
O=C(NNS(=O)(=O)c1ccc2ccccc2c1)C1CCN(Cc2ccccc2)CC1	HCMV inh -107
CC(/C=N/n1c(-c2ccc(C)cc2)n[nH]c1=S)=C\c1ccco1	none
CCC(C)Sc1cc(-c2nc3ccc(C)cn3c2NCc2ccccc2)ccc1OC (stereo unspecified)	HCMV inh -76.7, HCV inhibitor 10µM (no result: Pf growth 48h, Sm TGR block, SARS PLP yeast, Pf growth 96h)
CCn1c2ccccc2c2cc(CN3CCN(Cc4ccc(Cl)cc4)CC3)ccc21	none (no result: Pf growth 48h, SARS PLP yeast, HCV inhibitor, Pf growth 96h)
CCC(CO)NC(=O)C1C=C2c3cccc4[nH]cc(c34)CC2N(C)C1 (stereo unspecified)	none
Cc1ccc(CSC2=Nc3ccccc3C3=NC(CC(=O)NCc4ccc5c(c4)OCO5)C(=O)N23)cc1 (stereo unspecified)	none (no result: Pf growth 48h, SARS PLP yeast, HCV inhibitor, Pf growth 96h)
O=C(/C=C\c1ccc2c(c1)OCO2)NC1CC(=O)N(c2ccc(F)cc2)C1 (stereo unspecified)	none (no result: Pf growth 48h, SARS PLP yeast, HCV inhibitor, Pf growth 96h)
Cc1ccc(NC(=O)NCCOCCn2c(=O)oc3ccccc32)c(C)c1	none (no result: Pf growth 48h, SARS PLP yeast, HCV inhibitor, Pf growth 96h)
CN1CC=C(/C=C/c2ccc(-c3ccccc3)cc2)CC1	Pf growth 48h inconclusive, HCV inhibitor inconclusive, Pf growth 96h 13µM (no result: HCMV inh)
CCC(C)C(=O)OC1CCC=C2C=CC(C)C(CCC3CC(O)CC(=O)O3)C21 (stereo unspecified)	HCMV inh -97 (no result: Pf growth 48h, Sm TGR block, SARS PLP yeast, Pf growth 96h)
N#CC(C#N)=C(Nc1ccc(F)cc1)SCc1cccc(Br)c1	Pf growth 48h inconclusive, HCMV inh -98.7, HCV inhibitor 5.01µM, Pf growth 96h inconclusive
CC1(C(=O)N2CCC(CO)(Cc3cccc(C(F)(F)F)c3)CC2)CC1	Pf growth 96h 16.5µM
Cc1cccc(C(=O)NNC(=O)C2CC2)c1	none
O=C(CC1COc2ccccc2O1)NCc1ccccc1 (stereo unspecified)	none (no result: Pf growth 96h)
CCc1cc(=O)oc2c3c(cc(OCC(=O)NCc4ccncc4)c12)OC(C)(C)CC3	Pf growth 48h 10µM, HCV inhibitor inconclusive, Pf growth 96h inconclusive
O=C(O)CC1Sc2nnc(COc3ccc(Cl)cc3)n2N=C1c1ccccc1 (stereo unspecified)	none
Cc1ccc(C(=O)OCC(=O)NC(C)C2CC3CCC2C3)cc1N (stereo unspecified)	none (no result: Pf growth 48h, Sm TGR block, Pf growth 96h)
C/C(=N\NC(=O)c1ccccc1OCc1ccc(F)cc1)c1ccccn1	Pf growth 48h 1.47µM, HCMV inh -101.9, HCV inhibitor 2.82µM, Pf growth 96h 4.15µM
O=C(COC(=O)CCC(=O)c1ccc(Cl)cc1)NCc1ccco1	Sm TGR block 18µM
Cc1ccc(C(=O)OCC(=O)NNC(=O)c2cccs2)c(O)c1	none
CC1CCN(C(=O)CC#N)CC1	none
COc1ccc2[nH]c3c(c2c1)CCNC3=O	none (no result: Pf growth 48h, Sm TGR block, SARS PLP yeast, HCV inhibitor, Pf growth 96h)
COc1cccc(NC(=O)Cn2c(=O)n(-c3ccc(CC(=O)NCC4CCCO4)cc3)c(=O)c3ccccc32)c1 (stereo unspecified)	none (no result: Pf growth 48h, SARS PLP yeast, HCV inhibitor, Pf growth 96h)
CN1C[C@H](C(=O)N[C@]2(C)O[C@@]3(O)[C@@H]4CCCN4C(=O)[C@H](Cc4ccccc4)N3C2=O)C=C2c3cccc4[nH]cc(c34)C[C@H]21	Pf growth 48h 0.3µM, Pf growth 96h 0.3µM (no result: HCMV inh, Sm TGR block, SARS PLP yeast, HCV inhibitor)
N#Cc1ccc(OCC(=O)NCCc2ccc(S(N)(=O)=O)cc2)cc1	HCMV inh -80
C[C@@H]1O[C@@H](O[C@H]2C[C@@H](O)[C@@]3(CO)[C@H]4[C@H](O)C[C@]5(C)[C@@H](C6=CC(=O)OC6)CC[C@]5(O)[C@H]4CC[C@@]3(O)C2)[C@@H](O)[C@H](O)[C@H]1O	none (no result: HCMV inh, Sm TGR block, SARS PLP yeast, HCV inhibitor)
Cc1ccc(CSC2=Nc3ccccc3C3=NC(CCC(=O)NCc4ccco4)C(=O)N23)cc1 (stereo unspecified)	Pf growth 48h inconclusive, Sm TGR block inconclusive
Cn1c(-c2ccccc2O)cc2ccccc21	Pf growth 48h 3.7µM, Pf growth 96h 5.2µM
CC1(C)CC(=O)C2=C(C1)NC1=C(C(=O)c3ccccc31)C2c1ccc(Cl)cc1 (stereo unspecified)	Pf growth 48h inconclusive, HCMV inh -100, HCV inhibitor 11µM, Pf growth 96h inconclusive
CN(C)c1ccc(P(=O)(OCc2ccccc2)C(O)c2ccccc2)cc1 (stereo unspecified)	Pf growth 48h 10µM, Pf growth 96h 2.3µM
CN1C(=O)C2C[C@@]3(Br)c4ccccc4N(OOSc4ccccc4)[C@H]3N2C(=O)[C@@H]1Cc1ccccc1 (stereo partly specified)	HCMV inh -71 (no result: Pf growth 48h, Sm TGR block, SARS PLP yeast, Pf growth 96h)
CCOC(=O)CNC(=O)CSc1ncnc2c1cnn2-c1ccc(C)cc1	Pf growth 96h 8.28µM
O=C(COC(=O)c1ccc2c(c1)C(=O)N(c1cccc3ncccc13)C2=O)c1ccc(Cl)cc1	HCMV inh -89
CCOc1ccc(C(=O)N(Cc2cc(OC)c(OC)c(OC)c2)c2ccccn2)cc1	none (no result: Pf growth 48h, SARS PLP yeast, HCV inhibitor, Pf growth 96h)
CCOC(=O)Cn1ccc2cc(S(=O)(=O)N3CCCC3)ccc21	none (no result: Pf growth 48h, Sm TGR block, SARS PLP yeast, HCV inhibitor, Pf growth 96h)
CCn1c(=O)n(C)c2c(=O)n(C)c(=O)n(C)c21	none (no result: Pf growth 48h, Sm TGR block, SARS PLP yeast, Pf growth 96h)
COc1ccc(S(=O)(=O)N2CCOCC2)cc1NC(=O)CSc1n[nH]c(C(C)C)n1	Pf growth 48h inconclusive
